Test results from PubChem BioAssay AID1851 (National Center for Advancing Translational Sciences (NCATS), 2009).
Several values for one entry are separate records, joined by “and”; a condition that tells them apart may be missing. Equal values may be shown once. About 4,000 (25%) of roughly 16,000 compounds were called active. About 26% were inconclusive and are not listed. Calls come from the whole dose curve; as a rule, active = well fitted curve in the direction sought with a large enough effect; inconclusive = small, poorly fitted or top-dose-only effect, or effect the other way; inactive = no such curve, though single readings can be large or run the other way. Only a sample is shown. A structure can be active in one record and inactive in another. Square brackets hold non-standard residues; d marks the D form. Peptide text beside a SMILES is read from it.

target: Cytochrome P450 2C9 (Homo sapiens) (UniProt P11712); assay: Cytochrome panel assay with activity outcomes; conditions: recombinant CYP, pro-luciferin dealkylation, luminescence, p450-cyp2c9; series mostly up to 57.1 µM; activity, negative = inhibition: at the top concentration
% is set by controls: 0 for no effect and ±100 for the full control effect.

Chain of Cytochrome P450 2C9 (Homo sapiens) (P11712 whole entry, looked up): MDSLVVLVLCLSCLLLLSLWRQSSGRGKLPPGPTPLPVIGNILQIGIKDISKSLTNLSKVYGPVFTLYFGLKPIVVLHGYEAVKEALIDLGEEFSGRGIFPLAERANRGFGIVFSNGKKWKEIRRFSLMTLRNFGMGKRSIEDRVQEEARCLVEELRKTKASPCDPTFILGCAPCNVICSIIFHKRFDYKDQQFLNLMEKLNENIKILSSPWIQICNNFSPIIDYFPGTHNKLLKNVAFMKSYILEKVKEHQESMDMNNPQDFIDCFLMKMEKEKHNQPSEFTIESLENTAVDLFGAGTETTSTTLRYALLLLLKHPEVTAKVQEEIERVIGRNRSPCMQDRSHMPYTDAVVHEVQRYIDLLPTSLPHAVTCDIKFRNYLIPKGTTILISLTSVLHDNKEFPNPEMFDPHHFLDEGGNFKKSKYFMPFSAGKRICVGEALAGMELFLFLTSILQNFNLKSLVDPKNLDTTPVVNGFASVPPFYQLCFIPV

activity, negative = inhibition, inactive:
CC(C)c1cc(C(F)(F)F)nc(NNc2nc(C(C)C)cc(C(F)(F)F)n2)n1 -27.5% [at 11.4 µM]
O=c1cnc2cnc(OCc3ccccc3)nc2n1Cc1ccc(F)cc1 -2.86%
Cn1cccc1C(=O)N1CCC[C@@]2(CCN(c3ccccc3)C2)C1 -11.1%
c1ccc(Nc2nc(-c3ccoc3)nc3ccccc23)cc1 -10.3% [at 2.29 µM]
COCC(=O)N1CCC[C@@]2(CCN(C(c3ccccc3)c3ccccc3)C2)C1 -20.6%
Cc1c(C(=O)O)nc(/C=C\C(=O)O)[nH]c1=O -11.9% [at 11.4 µM]
C[N+](C)(CCCCCC[N+](C)(C)CCCN1C(=O)c2cccc3cccc(c23)C1=O)CCCN1C(=O)c2cccc3cccc(c23)C1=O 10.1%
CCN1C(=O)[C@H]2[C@H]3[C@H](O)[C@H](O)C/C(=N/OC[C@@H](O)[C@H]4O[C@H]5OC(C)(C)O[C@H]5[C@@H]4O)[C@@H]3CC[C@@H]2C1=O 11.9% [at 11.4 µM]
C[C@@H](Cc1ccccc1)Nc1ncnc2c1ncn2[C@@H]1O[C@@H](CO)[C@H](O)[C@@H]1O 18.9%
COc1ccc(O)c(/C=N/NC(=O)c2ccc(OCc3cccc(Br)c3)cc2)c1 -22.4%
NC(=O)/C(=N\OC(=O)c1ccco1)c1nc(-c2ccc(Br)cc2)cs1 58.2%
Cc1ccc(N2C(=O)CSC2c2cccnc2)cc1F (configuration not stated) -24.7%
O=C(O)CSc1ncnc2sc3c(c12)CCC3 -25.3%
Cn1c(SCc2nc3ccccc3n2CCO)nc2ccccc21 -20.4%
COc1ccc(Cc2c(N)nc(N)nc2N)cc1 11.5%
Cc1cnc(CNc2ncncc2-c2ccccc2Cl)cn1 28.2% [at 2.29 µM]
COc1ccc(COC(=O)N/N=C2/C[C@@H](O)[C@@H](O)[C@@H]3[C@@H]4C(=O)N([C@@H](C)c5ccccc5)C(=O)[C@H]4CC[C@H]23)cc1 0.0971% [at 11.4 µM]
Cc1cccc(NC(=S)NNC(=O)CCn2cc(C)cn2)c1 -7.75%
O=C(Nc1ccccc1)N1CC2(CCN(C(=O)c3ccco3)CC2)C1 8.02%
CCCN1C2=NCCCN2c2ccccc21 -8.01%
O=C(O)CC/C=C\CC[C@H]1[C@@H](N2CCCCC2)[C@@H](O)C[C@@H]1OCc1ccc(-c2ccccc2)cc1 11.9%
Cc1noc(C)c1C(=O)N1CCC2(CCCN(C(c3ccccc3)c3ccccc3)C2)CC1 -21.2%
O=C(c1cccc(F)c1)N1CCC2(CCCN(Cc3cc(C(F)(F)F)cc(C(F)(F)F)c3)C2)CC1 -18.9%
CC1(C)CCC(NC(=O)[C@H](N)CCC(=O)O)CC1 -12.5%
CCOC(=O)/C(=C/Nc1ccccc1)[N+](=O)[O-] -19.7%
CS(=O)(=O)N1CCC[C@@]2(CCN(c3ncccn3)C2)C1 8.97%
CC1(C)OC(=O)C(=CNc2cccc(O)c2)C(=O)O1 27.7%
COc1ccc(NC(=O)N2CC[C@@]3(CCCN(C(=O)c4cc(C(F)(F)F)cc(C(F)(F)F)c4)C3)C2)cc1 -2.5%
COc1ncc2nc(-c3ccc(F)cc3)c(=O)n(C)c2n1 6.98%
Cc1ccc(S(=O)(=O)N[C@H]2COC(=O)[C@@H](Cc3ccccc3)NC(=O)[C@@H](C)COC(=O)C/C=C\[C@@H]2C)cc1 7.81% [at 11.4 µM] and -8.92% [at 11.4 µM]
COc1cccc(-c2nccc(NCc3cnc(C)cn3)n2)c1 -10.6% [at 2.29 µM]
CCOC(=O)N1CCC(NC(=O)CCC(=O)N2CC(C)Oc3ccc(C)cc32)CC1 (configuration not stated) -19.7%
c1cnc(Nc2nc(-c3ccc4ccccc4c3)cs2)nc1 -7.88%
Clc1ccc(COc2ccccn2)cc1Cl -2.18%
O=C(O)CSc1ccn(Cc2ccccc2)c1 -1.85% [at 11.4 µM]
Cn1c([N+](=O)[O-])cnc1CN1CCN(CCO)CC1 8.6% [at 11.4 µM]
COc1ccc2cc3cc(C(=O)NCCCN4CCOCC4)oc3nc2c1 -4.23%
COC(=O)N1CCC2(CCCN(Cc3nccs3)C2)CC1 -13.7%
COc1cccc(Nc2ncc3nc(CCc4ccccc4)c(=O)n(C4CC4)c3n2)c1 24.2%
COc1cccc2c1[C@@H]1CN(CCCCn3c(=O)[nH]c4c(sc5ncc(-c6ccccc6)nc54)c3=O)C[C@H]1CO2 -12%
CCOC(=O)C1CCCN(C(=O)C2CCN(S(=O)(=O)N3CCC4(CC3)OCCO4)CC2)C1 (configuration not stated) -23.8%
CC(=O)N1CCC2(CCN(Cc3nccs3)CC2)CC1 -7.1%
O=c1c(Cl)c(N2CCN(S(=O)(=O)c3ccc(F)cc3)CC2)cnn1-c1cccc(Cl)c1 -28.2%
Cc1nnc(S(=O)(=O)c2ccc(N=Nc3c(N)nc(N)nc3N)cc2)s1 -2.75% [at 11.4 µM]
COCC(=O)N1CCC2(CC1)CCN(c1cccc(-c3ccccc3)c1)CC2 -12.7%
CS(=O)(=O)N1CCC2(CC1)CN(Cc1cc(C(F)(F)F)cc(C(F)(F)F)c1)C2 11.6%
O=C(c1cccc(F)c1)N1CCC2(CCCN(Cc3ccccc3)C2)CC1 12.2%
N[C@H](CO)C(=O)NCC(=O)O (H-[dS]-Gly-OH) 7.87% [at 11.4 µM]
O=c1c(-c2cc(F)cc(F)c2)nc2cnc(N3CCOCC3)nc2n1C1CC1 9.41%
NOCC(=O)O -0.0818%
N[C@@H](Cn1cc(F)c(=O)[nH]c1=O)C(=O)O 8.3%
CCOC(=O)C1CCN(C(=O)c2ccccc2NC(C)=O)CC1 -13.2%
C1=C(CN2CCOCC2)COc2c1cccc2OC[C@@H]1CNCCO1 13.9%
CN(C)C(=O)/N=N\C(=O)N(C)C -6.5%
COC(=O)Cn1c(=N)n(CCN2CCCCC2)c2ccccc21 -24.1%
COCCn1c(=O)c(-c2cc(F)cc(F)c2)nc2cnc(N(C)C)nc21 20.2%
COc1ccc(C(=O)N/N=C(\C)Cn2nc([N+](=O)[O-])cc2C)cc1 -17.7%
Cn1cccc1C(=O)N1CCC2(CC1)CCN(c1ccc(-c3ccccc3)cc1)CC2 -18.2%

AC50, active:
CCOC(=S)NC(=O)c1sc2ccccc2c1Cl 0.0631 µM
CN(Cc1ccccc1)C(=O)CC(c1ccccc1)c1cc(Cl)ccc1O (configuration not stated) 4.47 µM
O=C(/C=C/c1cccnc1)c1ccc(NC(=O)c2cccc(Br)c2)cc1 4.47 µM
Fc1ccc(CSc2ncnc3sc4c(c23)CCCC4)cc1 11.2 µM
COc1ccccc1C(=O)N1CCN(c2ccccn2)CC1 14.1 µM
CCOc1cc(C)c(S(=O)(=O)Nc2ccc3cn[nH]c3c2)cc1C 2.82 µM
C/C(CCc1ccc2c(c1)OCO2)=N\N=C1\NC(=O)CC(C(=O)Nc2ccccc2)S1 (configuration not stated) 7.94 µM
CCC(C)(C)NC(=O)c1ccc2c(c1)N(CC(=O)OC)C(=O)C(C)(C)O2 28.2 µM
CCCCCN1CC(O)=C(c2nc(-c3ccc(Cl)cc3)cs2)C1=N 0.631 µM
Cc1nc2c(C#N)c(C)[nH]n2c(=O)c1Cc1ccccc1 7.08 µM
Cc1ccc(OCC(=O)Nc2ccc(S(=O)(=O)Nc3onc(C)c3C)cc2)cc1 17.8 µM
COc1ccc(C2C(C#N)=C(N)N(Nc3ccccc3)C3=C2C(=O)CC(C)(C)C3)cc1C (configuration not stated) 1.58 µM
COc1ccc(C2Nc3ccccc3C(=O)N2Cc2ccco2)cc1COc1ccc([N+](=O)[O-])cc1 (configuration not stated) 0.178 µM
c1ccc2c(CSCCc3ccncc3)cccc2c1 0.0631 µM
O=C(Nc1ccc2c(c1)OCCO2)c1cc2sccc2n1Cc1ccc(F)cc1 3.55 µM
O=C(O)c1cccc(N2CCCC2=O)c1 12.6 µM
COc1ccc(O[C@H]2C=C[C@@H](c3ccccc3)O[C@H]2COC(=O)CC/C(C)=N/OCC[C@@H]2C=C[C@H](OC(C)=O)[C@H](COC(C)=O)O2)cc1 3.98 µM
O=c1c(-c2ccccc2)nc2cnc(N3CCOCC3)nc2n1CCc1ccccc1 7.94 µM
CSc1cc2c(cc1C(F)(F)F)N(C(=O)Nc1cccnc1)CC2 0.00631 µM
COc1cc(NC(=O)c2cc(Cl)ccc2Cl)ccc1-c1cc2ccccc2oc1=O 4.47 µM
CC(=C/c1ccccc1)/C=N/n1cnnc1 3.98 µM
O=C(OC1CCN(c2ncc(C(F)(F)F)cc2Cl)CC1)c1ccccc1 10 µM
Cc1cc(C)n(C(=O)c2cc3c(s2)CCCC3)n1 11.2 µM
O=C1NC(c2cccc([N+](=O)[O-])c2)=CCN1c1ccccc1O 1 µM
COc1ccc(CCN(C(=O)C(F)(F)F)C(C(=O)NC2CCCC2)c2cccs2)cc1 (configuration not stated) 3.16 µM
CCOc1cccc(C2C(C(=O)c3ccc(C)o3)=C(O)C(=O)N2Cc2ccncc2)c1 (configuration not stated) 12.6 µM
O=C(OCc1nc2ccccc2s1)c1ccc(Br)s1 4.47 µM
CCCC[C@@H]1C[C@H]1C(NC(=O)c1cccs1)c1ccc(Cl)cc1 (some centres not stated) 1 µM
CNC(=O)c1ccc(-c2sc3nc(N4CCOCC4)c4c(c3c2N)CC(C)(C)OC4)o1 4.47 µM
Cc1ccc(C(=O)CN(C(=O)c2ccc(Cl)cc2)N2C(=O)c3ccccc3C2=O)cc1 3.16 µM
CC=C(/C(=C/C)c1ccc(O)cc1)c1ccc(O)cc1 0.794 µM
O=C(c1ccc(Br)cc1)c1cc([N+](=O)[O-])ccc1N1CCCCC1 2.51 µM
CC(C)c1ccc(N2C(=O)CC(Sc3nc4ccccc4o3)C2=O)cc1 (configuration not stated) 2.24 µM

AC50, inactive and 7.94 µM (active):
O=C(O)[C@H]1CCCN(CCC=C(c2ccccc2)c2ccccc2)C1
